65 molecules from PubChem BioAssay AID1209 (Sanford-Burnham Center for Chemical Genomics, 2008) can be followed below.

The campaign covered roughly 190,000 compounds. About 810 (0.43%) were called active. No stated cut-off is given here; in the data, active means inhibition above about 50%; inactive means the rest. The full list was thinned out, with actives kept by preference.

In this test the target is Mannose-6-phosphate isomerase (Homo sapiens) (UniProt P34949). In words: MPI enzyme activity inhibition – biochemical, fluorescence intensity, coupled assay, primary screen (AID 1209).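 Further: plate controls were DMSO vehicle for no effect and wells lacking substrate for full effect.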 As to conditions: purified PMI enzyme, at 20 µM, hits give high values.
Sequence of Mannose-6-phosphate isomerase (Homo sapiens) (P34949 whole entry, looked up): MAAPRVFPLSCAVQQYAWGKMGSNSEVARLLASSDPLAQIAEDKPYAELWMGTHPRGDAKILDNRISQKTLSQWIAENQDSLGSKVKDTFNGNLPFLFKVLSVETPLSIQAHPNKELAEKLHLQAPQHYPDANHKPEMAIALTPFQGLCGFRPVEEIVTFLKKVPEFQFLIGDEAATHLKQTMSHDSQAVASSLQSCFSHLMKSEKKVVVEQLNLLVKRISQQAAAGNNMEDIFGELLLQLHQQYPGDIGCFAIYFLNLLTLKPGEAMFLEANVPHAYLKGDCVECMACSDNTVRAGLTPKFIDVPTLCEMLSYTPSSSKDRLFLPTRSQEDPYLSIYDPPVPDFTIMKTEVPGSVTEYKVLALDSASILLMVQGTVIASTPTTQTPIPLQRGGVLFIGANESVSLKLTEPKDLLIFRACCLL
Turning to `COc1ccc(Cn2c(C(F)(F)F)ccc(C(N)=O)c2=O)cc1`, the inhibition is 4.9% (inactive).
The value for `CCC1=[N+](C)c2cccc3cccc(c23)N1C` was 51% (active).
The same measure for `Cc1cccc(-n2c(=S)[nH]c3c(oc4ccccc43)c2=O)c1`: -1.9% (inactive); for `CCN(C(=O)c1ccnn1C)c1ccccc1`: -6.3% (inactive); for `COc1cccc(NC(=S)NNC(=O)CCn2cc([N+](=O)[O-])cn2)c1`: 9.6% (inactive).
The value for `C=C1N(C)c2cc([N+](=O)[O-])c(N)cc2C1(C)C` was 94% (active); that for `CS(=O)(=O)N1CCN=C1SCc1ccc([N+](=O)[O-])cc1` was -2.2% (inactive).
Turning to `Cc1cc(N/N=C/c2ccccc2)nc(NCc2ccccc2)n1`, the inhibition was 21.5% (inactive).
The value for `FC(F)(F)c1ccccc1NC(=S)Nc1cccc2cnccc12` was 5.4% (inactive); that for `Cc1sc(NC(=O)c2ccccc2)c(C(=O)c2ccccc2)c1C` was 57.2% (active); that for `CC(=O)Oc1ccc2c(=O)c(-c3ccccc3)coc2c1` was -0.1% (inactive).
For the molecule `Cc1cc(C)nc(Nc2n[nH]c(-c3ccccc3C)n2)n1`, the inhibition was 3.4% (inactive).
The same measure for `COc1cccc(OCc2nc(-c3cccc([N+](=O)[O-])c3)no2)c1`: 4.9% (inactive); for `CCCC(=O)OCCNc1cc(SCCC(=O)OC)c2nonc2c1[N+](=O)[O-]`: 81.2% (active).
Take `CCc1ccccc1NC(=O)N1CCC(NC(=O)C(Cc2ccccc2)NC(C)=O)CC1` (stereo not given): the inhibition was -12.4% (inactive).
As for `Cc1cc([N+](=O)[O-])nn1CCCC(=O)Nc1sc2c(c1C(N)=O)CCC(C)C2` (stereo not given), the inhibition is 9.5% (inactive).
As to `COc1cc(/C=N/Nc2nc(N3CCCC3)nc(N3CCCC3)n2)ccc1O`, the inhibition is 7.9% (inactive).
The value for `CC(C)CCn1c(=O)c(C(=O)N/N=C/c2cccc(F)c2)c(O)c2ccccc21` was -3.7% (inactive); that for `NC(=O)c1sc2nc3c(cc2c1N)CCC3` was -8% (inactive); that for `CC1CCc2c(sc(NC(=O)COC(=O)c3ccc(O)cc3)c2C#N)C1` (stereo not given) was 2.3% (inactive).
The same measure for `CC1(C)C(=O)OC(c2cccn2-c2ccc([N+](=O)[O-])cc2)C(C)(C)C1=O` (stereo not given): 67.5% (active); for `O=C(COC(=O)c1cc(Cl)ccc1Cl)NCCN1C(=O)CSC1=O`: 0.7% (inactive).
As to `CCOc1ccc(N2C(=O)CC(N(CCc3ccc(OC)c(OC)c3)C(=S)Nc3ccccc3)C2=O)cc1` (stereo not given), the inhibition is 19.8% (inactive).
The same measure for `O=c1[nH]c2cc3c(cc2cc1CN(CCCO)C(=S)NCc1ccco1)OCO3`: 11.2% (inactive); for `Cc1ccc(CNC(=O)CCCCn2c(=O)[nH]c3ccsc3c2=O)cc1`: -4.3% (inactive).
On to `CC(O)[C@@H](C(=O)N1CCNCC1)n1cc(CCCCN)nn1` (stereo not given in full), for which the inhibition was 4% (inactive).
As to `CCNC(=O)c1sc(=S)n(CC)c1N`, the inhibition is 6.5% (inactive).
The value for `Oc1c(Cl)cc(Cl)c2cccnc12` was 21.3% (inactive); that for `CCc1cc(N2CCOCC2)cc2c1[nH]c1ccccc12` was 55.4% (active); that for `COc1cc(CNc2ccc3[nH]c(=O)[nH]c3c2)ccc1OCC(=O)NC(C)(C)C` was 82.4% (active).
The value for `O=C(Nc1ncc(Cl)cc1Cl)c1c(F)cccc1Cl` was -15.8% (inactive).
The value for `Cc1ccccc1-c1nnc(NC(=O)c2cc3ccccc3oc2=O)s1` was -1.2% (inactive).
In the case of `O=C(/C=C/Sc1ncn[nH]1)c1ccc(Cl)cc1`, the inhibition is 50.3% (active).
The same measure for `O=C(N/N=C/c1ccccc1)c1[nH]c2ccc(Br)cc2c1-c1ccccc1`: 15.4% (inactive).
The value for `COCC(C)NC(=O)/C=C/c1ccc(OC)cc1` (stereo not given) was 9.4% (inactive); that for `O=C(Cc1csc(N2CCOCC2)n1)N/N=C/c1ccc(Cl)cc1Cl` was 4.7% (inactive); that for `S=C(Nc1ccc2cn[nH]c2c1)Nc1ccccc1Cl` was 14.1% (inactive).
The value for `CCOC(=O)N1CCN(S(=O)(=O)c2cc(C)c(C)cc2C)CC1` was -3.8% (inactive); that for `COc1ccc([C@@H]2C[C@H]3CN(c4ccccc4)C(=O)[C@]34CCCN24)c(OC)c1OC` was -8.3% (inactive).
Take `COC(=O)c1cc(=O)nc2sc(-c3ccc(F)cc3)nn12`: the inhibition was 72.4% (active).
The value for `COc1ccccc1N1CSC2=C(C#N)C(c3ccc(SC)cc3)CC(=O)N2C1` (stereo not given) was -29.2% (inactive).
In the case of `Oc1ccc(/C=N/Nc2cc(N3CCOCC3)nc(N3CCOCC3)n2)cc1O`, the inhibition is 76.8% (active).
The same measure for `O=C(N/N=C/c1ccc(N2CCOCC2)o1)c1cccc(C(F)(F)F)c1`: -5.7% (inactive).
Turning to `CCCC(=O)C1=C(O)C(c2cccc(Oc3ccccc3)c2)CCC1=O` (stereo not given), the inhibition was -21% (inactive).
The value for `O=C(C1CCCN(CCCc2ccccc2)C1)N1CCCCCC1` (stereo not given) was -9.9% (inactive); that for `O=C(COC(=O)c1cccc(Cl)c1)NCCN1C(=O)CSC1=O` was -6% (inactive).
The value for `COc1ccccc1NS(=O)(=O)c1cc(NC(=O)c2ccc(=O)[nH]c2)ccc1N1CCOCC1` was 0.7% (inactive); that for `Cc1ccc(C)c(NC(=S)Nc2cccnc2)c1` was -7% (inactive).
The value for `O=C(NC1CCCC1)c1ccc(CS(=O)(=O)c2ccc(Br)cc2)o1` was -7% (inactive); that for `Cc1ccc(S(=O)(=O)/N=C2/C=C(Sc3ncn[nH]3)C(=O)c3ccccc32)c(C)c1` was 101% (active).
On to `CN1CCN(/N=C/c2nc(-c3cccc([N+](=O)[O-])c3)n3ccccc23)CC1`, for which the inhibition is 8.1% (inactive).
The value for `O=C1CCCN2N=C(SCC(=O)Nc3nccs3)SC2=N1` was -3.6% (inactive); that for `O=C(CCC1CCCCC1)NCCN1C2=NC[C@H](Cc3ccccc3)N2C[C@H]1Cc1ccc(O)cc1` was 8% (inactive).
For `O=C(CC1CCCCC1)OCn1nnc2ccccc2c1=O`, the inhibition was -0.7% (inactive).
Take `O=C(NCCc1c[nH]c2ccccc12)c1cccc(S(=O)(=O)Nc2ccccc2Cl)c1`: the inhibition was 20.2% (inactive).
The value for `O=C(O)CCCN=Cc1c(O)c2ccccc2oc1=O` was 3.2% (inactive).
Take `CCN(CC)C(=S)SC1=CCS(=O)(=O)C1`: the inhibition was 102% (active).
The same measure for `CC(C)(C)C(=O)CSc1nnc(Nc2ccccc2)s1`: 39.6% (inactive).
The same measure for `COc1cc(OC)cc(C(=O)NNC(=O)Cc2ccc(OC)c(S(=O)(=O)N3CCOCC3)c2)c1`: 2.7% (inactive).
The same measure for `CCN1CCCC1CNS(=O)(=O)c1cccc(C(F)(F)F)c1` (stereo not given): -14.5% (inactive).
Turning to `COc1ccc(/C=C(\C#N)C(=O)OCC(=O)NC(=O)NCCC(C)C)cc1`, the inhibition was -4.9% (inactive).
With `CCOC(=O)C1CCN(C(=O)COc2ccc(Cl)cc2)CC1`, the inhibition is 0.2% (inactive).
The value for `CCN1C(=O)/C(=C2\SC(=S)N(c3c(C)n(C)n(-c4ccccc4)c3=O)C2=O)c2ccccc21` was 14.5% (inactive); that for `CCCCNC(=O)CCC(=O)NNc1nc2ccccc2c2nc(C)nn12` was 6.3% (inactive).
For the molecule `Cc1ccc(C)c(NC2=CC(=O)CC(C)(C)C2)c1C#N`, the inhibition was -12% (inactive).
